Mtb MenB inh – M. tuberculosis MenB inhibitors, primary screen, biochemical, absorbance; 1,4-dihydroxy-2-naphthoyl-CoA synthase (Mycobacterium tuberculosis (strain ATCC 25618 / …; MenB enzyme assay, absorbance read-out; inhibition, % (no concentration beside the values); 100,000 tested, 0.43% active; AID 540299, 2011; in the data active = inhibition above about 21%, passing the limit was not always enough
Polio RdRp inh – poliovirus RdRp elongation inhibitors, primary screen, biochemical, fluorescence polarization, total intensity; Genome polyprotein (Poliovirus type 1 (strain Mahoney)), P03300; poliovirus polymerase elongation; stronger effect = lower value; % elongation, % (compound at 16.7 µg/mL); 150,000 tested, 0.66% active; AID 588519, 2011; in the data active = % elongation below about 90%
Target sequence (P03300 1749-2209 limits assumed): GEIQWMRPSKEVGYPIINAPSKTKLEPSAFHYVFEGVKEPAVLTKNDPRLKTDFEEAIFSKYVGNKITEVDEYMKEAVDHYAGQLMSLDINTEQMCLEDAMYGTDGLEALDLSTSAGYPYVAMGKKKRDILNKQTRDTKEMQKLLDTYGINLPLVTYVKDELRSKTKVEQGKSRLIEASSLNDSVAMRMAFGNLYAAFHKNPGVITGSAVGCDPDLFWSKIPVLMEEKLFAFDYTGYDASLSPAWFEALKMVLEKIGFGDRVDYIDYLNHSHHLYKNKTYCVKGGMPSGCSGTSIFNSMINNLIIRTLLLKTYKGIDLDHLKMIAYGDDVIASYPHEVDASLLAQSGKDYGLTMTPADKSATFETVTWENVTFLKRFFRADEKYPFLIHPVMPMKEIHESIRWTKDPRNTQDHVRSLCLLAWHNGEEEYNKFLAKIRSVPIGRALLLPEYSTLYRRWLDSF
AID504770 – growth inhibition of E. coli YBA685, primary screen, V. cholerae RctB inhibitors. 130,000 tested, 0.27% active. z-score (no concentration beside the values). E. coli YBA685 rctB-dependent plasmid, OD600 growth, 3 h; stronger effect = lower value; in the data active = z-score below about -2, passing the limit was not always enough
MbtI inh – MbtI salicylate synthase inhibitors, primary screen, biochemical, fluorescence intensity; P9WFX0; purified MbtI enzyme, fluorescence intensity read-out; inhibition, % (test concentration not listed); 100,000 tested, 0.89% active; in the data active = inhibition mostly above about 56%, no sharp cut-off; inactive = mostly below about 77%
An asterisk follows results filed as active; x = no result given; ! = not active in a repeat. The list is not random: actives were taken first. Their share in the collection is about 1.4%.

SMILES	Mtb MenB inh	Polio RdRp inh	AID504770	MbtI inh
O=c1cc(-c2ccccc2)nc(Nc2nc3ccccc3o2)[nH]1	-29.8	68.0*	2.5	4.4
Cc1[nH]n(-c2nc3ccccc3s2)c(=O)c1C	-9.9	105.0	-0.95	99.2
Cn1cc(S(=O)(=O)N2CCCCCC2)cc1C(=O)N1CCN(c2cccc(C(F)(F)F)c2)CC1	x	107.0	x	x
O=C(COC(=O)c1ccc(Cl)s1)c1ccc2[nH]c(=O)[nH]c2c1	-12.4	79.0*	0.4	5.2
N#CSc1ccc2nc(N)sc2c1	1.2	94.0	-1.4	53.2*
CN(C)C(=S)Nc1ccccc1N1CCOCC1	-11.0	98.0	-0.6	95.2*
CN(CC(=O)O)C(=S)c1ccccc1	5.1	76.0*	-0.5	54.0*
CC(=O)NCCOc1ccc(C2CCCCC2)cc1	-12.7	106.0	-0.3	x
Cc1ccccc1OCCSc1nnc(-c2cccs2)o1	x	109.0	x	x
Cc1cc(C)c2[nH]c(O)c(N=NC(=S)NCC3CCCO3)c2c1 (stereo not drawn)	-20.3	97.0	0.05	-13.9
FC(F)(F)CN(Cn1nc(-c2ccco2)oc1=S)Cn1nc(-c2ccco2)oc1=S	-8.1	76.0*	-0.2	79.8
Cc1c(Cl)sn(-c2ccc(Cl)cc2)c1=O	7.0	101.0	-5.75*	100.6*
CO/N=C(\C(=O)NC1C(=O)N2C(C(=O)OCOC(=O)C(C)(C)C)=C(/C=C\c3scnc3C)CSC12)c1csc(N)n1 (stereo not drawn)	-1.0	100.0	-0.1	-14.7
O=S(=O)(c1ccc2oc(=S)n(CN3CCOCC3)c2c1)N1CCOCC1	-1.7	62.0*	-0.3	77.5
CCOC(=O)CC1=Nn2c(nnc2C2CCCCC2)SC1	-15.8	105.0	-0.45	2.7
C=CCSc1nc(C)cc(C)c1C#N	-2.3	101.0	-0.35	x
NC(=O)CN1C(=O)C(O)(CC(=O)/C=C\c2ccccc2)c2ccccc21 (stereo not drawn)	42.6*	102.0	1.35	22.0
CC(C)Cn1cc(NC(=O)N2CCN(c3ccccc3)CC2)c2ccccc2c1=O	0.2	98.0	-0.45	-20.0
CCC(C)N1CCN(Cc2cc(OC)c(OC)cc2OC)CC1 (stereo not drawn)	36.5*	102.0	1.6	3.8
Cc1c(Cc2ccccc2)c(-n2ccnc2C)n2c(nc3ccccc32)c1C#N	7.2	101.0	1.2	0.3
CCc1nn(CC(=O)NCCN(CC(C)C)CC(C)C)c(=O)c2cc3sc(C)cc3n12	x	101.0	x	x
Cc1cc(C)c2nc(NC(=O)c3ccc(C#N)cc3)sc2c1	-6.2	99.0	0.25	4.4
COc1cccc(NC(=O)CCSc2nc(-c3ccco3)cc(C(F)(F)F)n2)c1	x	90.0*	x	x
Clc1nc(Cl)nc(Nc2ccccc2)n1	-2.6	87.0*	0.65	x
C=CCSc1nnc(NC(=O)NC2CCCCC2)s1	-17.4	105.0	-2.8*	-10.0
SMILES	Mtb MenB inh	Polio RdRp inh	AID504770	MbtI inh
Cn1cnnc1SCc1ccc(C(=O)n2ncc(C#N)c2N)cc1	-4.5	88.0*	-0.9	-9.9
C=C(C)CN(CC)C(=O)CSc1nc2ncc(Cl)cc2[nH]1	-18.9	88.0*	0.25	64.7
CN1CCc2nc3sc(C(=O)Nc4ccccc4C(F)(F)F)c(N)c3cc2C1	x	31.0*	x	x
O=C(O)CCCc1c(-c2ccccn2)[nH]c2ccc(F)cc12	-22.1	100.0	0.55	-353.2
O=C(c1cc2c(s1)CCCCCC2)N1CCC2(CC1)OCCO2	-8.5	99.0	-0.1	0.6
Brc1ccc(CNc2ccc3cn[nH]c3c2)s1	-37.4	58.0*	-0.95	-13.6
CCc1nnc(NC(=O)CSc2nc3c([nH]c4ccccc43)c(=O)n2-c2cc(C)cc(C)c2)s1	x	112.0	x	x
COC(=O)c1cc(=O)[nH]c(=S)[nH]1	-28.9	81.0*	0.8	87.7*
COc1ccc(C2CC(=O)N3CN(C4CCCCC4)CSC3=C2C#N)c(OC)c1 (stereo not drawn)	x	54.0*	x	x
COc1cc(-c2ccc(/C=C3\SC(=N)N(c4nccs4)C3=O)o2)c(OC)cc1Cl	-29.0	113.0	-0.05	56.1*
COCCCNC(=O)C1CCCN(C(=O)c2cnn(-c3ccc(F)cc3)c2-n2cccc2)C1 (stereo not drawn)	x	108.0	x	x
CC1=CC(=O)C=C(C)C1=NS(=O)(=O)c1ccccc1	-11.3	103.0	2.05	96.4*
Brc1ccc(C2=Nn3c(Cn4nnc5ccccc54)nnc3SC2)cc1	-4.9	69.0*	0.25	68.1*
O=C(NCCC1=CCCCC1)C1CCCN(c2cnccn2)C1 (stereo not drawn)	1.3	103.0	2.15	-72.5
